# From PubChem BioAssay (EPA / NIEHS)
# The source made the active and inactive calls. The calls were made as follows: active = hit-call score of the fitted dose curve at least 0.9, where 1 is the maximum; inactive = score below 0.9.
# Experiments:
# [1] = APR_HepG2_NuclearSize_72hr: Apredica 72-hour HepG2 Assay for Nuclear Size (AID 2282925); conditions: high-content imaging, actives raise or lower the signal
# Method in brief: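 HepG2 cells were exposed to compounds at ten concentrations from 0.39 to 200 uM (duplicate, 0.5% DMSO final) for 72 hr. After fixation in 3.7% formaldehyde, nuclei were stained with Hoechst 33342 (2 ug/mL) and imaged at 20x.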
# [2] = ATG_CRE_CIS: Attagene CIS-FACTORIAL HepG2 Assay for human cAMP Responsive Element (CRE) binding protein 3 (AID 2282926); conditions: HepG2 CRE cis-reporter, Attagene multiplexed mRNA; actives raise or lower the signal
# Method in brief: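 HepG2 cells transiently transfected with cis-element-driven multiple reporter transcription units; CRE reporter mRNA measured 24 h after dosing by RT-PCR, 6-FAM labelling, HpaI digestion and capillary electrophoresis. Bidirectional fit versus DMSO baseline.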
# [3] = biological target: CCAAT/enhancer-binding protein beta (Homo sapiens) (UniProt P17676); assay: ATG_C_EBP_CIS: Attagene CIS-FACTORIAL HepG2 Assay for human CCAAT/Enhancer Binding Protein (C/EBP) beta (AID 2282927); conditions: HepG2 Attagene cis-factorial transcription factor reporter; actives raise or lower the signal
# Method in brief: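 Following a 24 h incubation with test chemical, transfected HepG2 cells yielded RNA whose reporter transcripts were quantified by RT-PCR and fluorescent capillary electrophoresis, with DMSO serving as baseline for bidirectional fitting.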
# [4] = ATG_CMV_CIS: Attagene CIS-FACTORIAL HepG2 Assay for human CMV (Internal Marker) (AID 2282928); conditions: HepG2 CMV promoter reporter, transcription factor profiling; actives raise or lower the signal;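 also: endpoint acts as a background internal control marker rather than a target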
# Method in brief: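 After transient transfection of HepG2 with reporter transcription units driven by cis-regulatory promoters, cells receive test chemical for 24 h. Labeled reporter amplicons, digested with HpaI, are sized and quantified by capillary electrophoresis against DMSO.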
# [5] = ATG_DR4_LXR_CIS: Attagene CIS-FACTORIAL HepG2 Assay for human Liver X Receptor (LXR), DR4 submotif (AID 2282929); conditions: HepG2 Attagene DR4 cis-reporter, mRNA transcription; actives raise or lower the signal
# Method in brief: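 Transiently transfected HepG2 liver cells; cis-regulated reporters; 24 h dosing. RT-PCR plus CE read-out of reporter mRNA. DMSO baseline, bidirectional curve fitting.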
# [6] = biological target: Aryl hydrocarbon receptor (Homo sapiens) (UniProt P35869); assay: ATG_Ahr_CIS: Attagene CIS-FACTORIAL HepG2 Assay for human Aryl Hydrocarbon Receptor (Ahr) (AID 2282930); conditions: HepG2 AhR cis-factorial reporter transcription; actives raise or lower the signal
# Method in brief: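 Values derive from bidirectional fitting against DMSO negative control. Underlying signal: cis-element reporter mRNA in transiently transfected HepG2, harvested 24 h post-dose and measured by RT-PCR plus capillary electrophoresis.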
# [7] = ATG_AP_1_CIS: Attagene CIS-FACTORIAL HepG2 Assay for human Activator Protein 1 (AP-1) (AID 2282931); conditions: HepG2 Attagene cis-factorial AP-1 reporter mRNA; actives raise or lower the signal
# Method in brief: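 We transfected HepG2 cells transiently with a set of cis-regulated reporter transcription units, dosed them for 24 h, and quantified reporter mRNA via RT-PCR and capillary electrophoresis, scoring gain or loss of signal relative to DMSO.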
# [8] = ATG_AP_2_CIS: Attagene CIS-FACTORIAL HepG2 Assay for human Activator Protein 2 (AP-2) (AID 2282932); conditions: HepG2 AP-2 cis-reporter, Attagene transcription factor profiling; actives raise or lower the signal
# Method in brief: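 Bidirectional curve fitting against DMSO was applied to reporter mRNA signals from HepG2 cells 24 h after dosing. Cis-promoter reporter units, transiently transfected, were read by RT-PCR plus capillary electrophoresis.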
# [9] = ATG_BRE_CIS: Attagene CIS-FACTORIAL HepG2 Assay for human Bone Morphogenetic Protein (BMP) Response Element (BRE) (AID 2282933); conditions: HepG2 BMP response element reporter, Attagene transcription factor profiling; actives raise or lower the signal
# Method in brief: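 Endogenous transcription factor activity read in transiently transfected HepG2 cells after 24 h chemical exposure. Bidirectional curve fitting against DMSO; readout is reporter transcript level by RT-PCR with capillary electrophoresis of labelled products.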
# [10] = biological target: Transcription factor E2F1 (Homo sapiens) (UniProt Q01094); assay: ATG_E2F_CIS: Attagene CIS-FACTORIAL HepG2 Assay for human E2F Transcription Factor 1 (AID 2282935); conditions: HepG2 Attagene cis-reporter, E2F reporter RNA transcripts; actives raise or lower the signal
# Method in brief: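 Multiplexed cis-reporter assay: HepG2, transient transfection, 24 h dosing, mRNA quantitation by labeled RT-PCR and CE.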
# [11] = ATG_E_Box_CIS: Attagene CIS-FACTORIAL HepG2 Assay for human Enhancer Box (E-box) (AID 2282936); conditions: HepG2 E-box cis-reporter transcription, actives raise or lower the signal
# Method in brief: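 Multiplexed CIS reporter system in transiently transfected HepG2 cells measures native transcription factor activity. Reporter RNA after 24 h exposure is profiled by RT-PCR-capillary electrophoresis.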
# [12] = ATG_M_61_CIS: Attagene CIS-FACTORIAL HepG2 Assay for M61 Transcription Factor (Internal Marker) (AID 2282937); conditions: HepG2 Attagene CIS-FACTORIAL M61 internal marker reporter; actives raise or lower the signal
# Method in brief: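 Multiplexed reporter mRNA assay, HepG2 human hepatoma cells, 24 h treatment. Signal: FAM-labelled, HpaI-digested RT-PCR fragments by CE. Fit: bidirectional, baseline DMSO.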
# [13] = ATG_EGR_CIS: Attagene CIS-FACTORIAL HepG2 Assay for human Early Growth Response 1 (EGR1) (AID 2282938); conditions: HepG2 Attagene CIS-FACTORIAL EGR reporter mRNA; actives raise or lower the signal
# Method in brief: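 Multiplexed cis-reporter system in human hepatoma HepG2 cells, transiently transfected. Cells are dosed for 24 h; reporter transcripts are amplified, fluorescently tagged and sized by capillary electrophoresis, with DMSO as negative control.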
# [14] = ATG_M_19_CIS: Attagene CIS-FACTORIAL HepG2 Assay for M19 Transcription Factor (Internal Marker) (AID 2282939); conditions: HepG2 Attagene CIS-FACTORIAL M19 internal marker reporter; actives raise or lower the signal
# Method in brief: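 Internal marker readout, fitted in both directions against DMSO, from HepG2 cells carrying transfected cis-element reporter constructs; RT-PCR and capillary electrophoresis of reporter mRNA after 24 h exposure.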
# [15] = ATG_ERE_CIS: Attagene CIS-FACTORIAL HepG2 Assay for Estrogen Response Element (ERE) (AID 2282940); conditions: HepG2 ERE cis-reporter, Attagene RNA transcript; actives raise or lower the signal
# Method in brief: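 After 24 h compound treatment, RNA from transfected HepG2 cells was reverse-transcribed, reporter cDNA PCR-amplified, FAM-labelled, HpaI-cut and resolved by capillary electrophoresis. ERE-driven cis reporter transcripts reflect endogenous factors; gain or loss scored against DMSO.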
# [16] = ATG_Ets_CIS: Attagene CIS-FACTORIAL HepG2 Assay for human Erythroblast Transformation Specific (ETS) (AID 2282941); conditions: HepG2 ETS cis-reporter transcription, actives raise or lower the signal
# Method in brief: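 Human HepG2 hepatoma cells were transiently transfected with promoter-driven reporter constructs and treated for 24 hours. Reporter transcripts were quantified by RT-PCR with fluorescent primer extension; bidirectional curve fitting used DMSO as reference.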
# [17] = biological target: Hepatocyte nuclear factor 3-beta (Homo sapiens) (UniProt Q9Y261); assay: ATG_FoxA2_CIS: Attagene CIS-FACTORIAL HepG2 Assay for human Forkhead box A2 (FOXA2) (AID 2282942); conditions: HepG2 cis-reporter transcription factor activity, 24 h; actives raise or lower the signal
# Method in brief: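 Multiplexed cis-element reporter assay in transiently transfected HepG2. Twenty-four hours post-dosing, RNA was reverse-transcribed, amplified, FAM-labelled, HpaI-digested and separated by CE. Activity gain or loss relative to DMSO.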
# [18] = ATG_FoxO_CIS: Attagene CIS-FACTORIAL HepG2 Assay for human Forkhead box O (FoxO) (AID 2282943); conditions: HepG2 Attagene cis-reporter, FoxO element, mRNA; actives raise or lower the signal
# Method in brief: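 Values reflect reporter mRNA induction or loss in HepG2 cells 24 h post-dosing, fitted bidirectionally with DMSO as negative control and baseline. Detection used RT-PCR and fluorescence capillary electrophoresis.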
# [19] = ATG_GATA_CIS: Attagene CIS-FACTORIAL HepG2 Assay for human GATA Binding Protein (AID 2282944); conditions: HepG2 GATA cis-element reporter, Attagene multiplex mRNA; actives raise or lower the signal
# Method in brief: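 Reporter transcripts from a GATA cis-regulated unit, among multiplexed reporters in transfected HepG2 cells, were measured by RT-PCR with capillary electrophoresis after 24 h dosing. Induction or loss scored relative to DMSO.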
# [20] = biological target: Retinoic acid receptor alpha (Homo sapiens) (UniProt P10276); assay: ATG_DR5_RAR_CIS: Attagene CIS-FACTORIAL HepG2 Assay for human Retinoic Acid Receptor Alpha (RARE), DR5 submotif (AID 2282934); conditions: HepG2 Attagene cis-factorial RARE DR5 reporter, mRNA; actives raise or lower the signal
# Method in brief: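 Endpoint fitted in both directions relative to DMSO as negative control. It reflects DR5 cis-element reporter mRNA induction in transiently transfected HepG2 cells, measured 24 h after dosing through RT-PCR and fluorescent capillary electrophoresis.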
# CCAAT/enhancer-binding protein beta (Homo sapiens), sequence (P17676 whole entry, looked up): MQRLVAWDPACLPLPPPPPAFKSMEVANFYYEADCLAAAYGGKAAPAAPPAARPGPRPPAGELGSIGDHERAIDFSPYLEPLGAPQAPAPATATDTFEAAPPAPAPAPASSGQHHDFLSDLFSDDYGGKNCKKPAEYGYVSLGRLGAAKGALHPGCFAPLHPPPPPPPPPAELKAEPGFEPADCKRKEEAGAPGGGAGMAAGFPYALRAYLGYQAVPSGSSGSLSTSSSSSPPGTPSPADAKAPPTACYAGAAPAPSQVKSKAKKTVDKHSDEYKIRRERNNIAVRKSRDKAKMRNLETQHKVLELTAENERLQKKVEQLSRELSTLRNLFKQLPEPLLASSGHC
# Retinoic acid receptor alpha (Homo sapiens), sequence (P10276 whole entry, looked up): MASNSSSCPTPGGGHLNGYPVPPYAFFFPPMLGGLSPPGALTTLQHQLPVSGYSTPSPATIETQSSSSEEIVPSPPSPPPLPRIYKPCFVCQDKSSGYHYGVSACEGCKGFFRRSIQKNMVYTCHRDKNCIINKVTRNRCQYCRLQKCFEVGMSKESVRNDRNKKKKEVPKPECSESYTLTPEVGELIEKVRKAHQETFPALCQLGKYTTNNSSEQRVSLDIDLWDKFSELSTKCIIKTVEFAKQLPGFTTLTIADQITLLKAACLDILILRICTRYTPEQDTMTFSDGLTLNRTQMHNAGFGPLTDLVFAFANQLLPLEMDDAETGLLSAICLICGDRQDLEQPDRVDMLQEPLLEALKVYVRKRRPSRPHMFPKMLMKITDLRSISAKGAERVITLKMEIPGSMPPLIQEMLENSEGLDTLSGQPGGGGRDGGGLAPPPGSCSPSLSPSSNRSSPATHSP
# Hepatocyte nuclear factor 3-beta (Homo sapiens), sequence (Q9Y261 whole entry, looked up): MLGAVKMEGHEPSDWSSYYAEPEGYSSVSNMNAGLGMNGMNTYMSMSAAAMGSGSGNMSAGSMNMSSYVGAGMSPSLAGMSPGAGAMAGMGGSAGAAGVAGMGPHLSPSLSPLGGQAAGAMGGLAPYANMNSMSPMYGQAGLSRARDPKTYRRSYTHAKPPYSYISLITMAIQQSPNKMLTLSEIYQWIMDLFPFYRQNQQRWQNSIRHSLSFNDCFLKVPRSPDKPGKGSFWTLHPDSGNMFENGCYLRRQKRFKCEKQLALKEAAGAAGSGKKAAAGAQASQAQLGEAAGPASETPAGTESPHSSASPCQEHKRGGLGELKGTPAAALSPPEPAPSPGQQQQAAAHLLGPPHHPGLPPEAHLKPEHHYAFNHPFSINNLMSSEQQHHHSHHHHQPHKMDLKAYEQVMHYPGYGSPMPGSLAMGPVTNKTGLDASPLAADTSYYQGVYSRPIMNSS
# Transcription factor E2F1 (Homo sapiens), sequence (Q01094 whole entry, looked up): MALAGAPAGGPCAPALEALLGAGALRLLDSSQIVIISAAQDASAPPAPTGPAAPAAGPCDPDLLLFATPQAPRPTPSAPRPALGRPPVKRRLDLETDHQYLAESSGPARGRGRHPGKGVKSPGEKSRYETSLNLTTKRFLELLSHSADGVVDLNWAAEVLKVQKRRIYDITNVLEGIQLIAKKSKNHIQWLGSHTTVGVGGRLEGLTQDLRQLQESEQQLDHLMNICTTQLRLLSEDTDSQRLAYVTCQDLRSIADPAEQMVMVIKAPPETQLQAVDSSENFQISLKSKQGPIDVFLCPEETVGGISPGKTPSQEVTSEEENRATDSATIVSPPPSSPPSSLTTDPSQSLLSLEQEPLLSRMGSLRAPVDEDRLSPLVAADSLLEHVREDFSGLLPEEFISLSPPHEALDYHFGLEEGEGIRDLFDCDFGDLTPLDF
# Aryl hydrocarbon receptor (Homo sapiens), sequence (P35869 whole entry, looked up): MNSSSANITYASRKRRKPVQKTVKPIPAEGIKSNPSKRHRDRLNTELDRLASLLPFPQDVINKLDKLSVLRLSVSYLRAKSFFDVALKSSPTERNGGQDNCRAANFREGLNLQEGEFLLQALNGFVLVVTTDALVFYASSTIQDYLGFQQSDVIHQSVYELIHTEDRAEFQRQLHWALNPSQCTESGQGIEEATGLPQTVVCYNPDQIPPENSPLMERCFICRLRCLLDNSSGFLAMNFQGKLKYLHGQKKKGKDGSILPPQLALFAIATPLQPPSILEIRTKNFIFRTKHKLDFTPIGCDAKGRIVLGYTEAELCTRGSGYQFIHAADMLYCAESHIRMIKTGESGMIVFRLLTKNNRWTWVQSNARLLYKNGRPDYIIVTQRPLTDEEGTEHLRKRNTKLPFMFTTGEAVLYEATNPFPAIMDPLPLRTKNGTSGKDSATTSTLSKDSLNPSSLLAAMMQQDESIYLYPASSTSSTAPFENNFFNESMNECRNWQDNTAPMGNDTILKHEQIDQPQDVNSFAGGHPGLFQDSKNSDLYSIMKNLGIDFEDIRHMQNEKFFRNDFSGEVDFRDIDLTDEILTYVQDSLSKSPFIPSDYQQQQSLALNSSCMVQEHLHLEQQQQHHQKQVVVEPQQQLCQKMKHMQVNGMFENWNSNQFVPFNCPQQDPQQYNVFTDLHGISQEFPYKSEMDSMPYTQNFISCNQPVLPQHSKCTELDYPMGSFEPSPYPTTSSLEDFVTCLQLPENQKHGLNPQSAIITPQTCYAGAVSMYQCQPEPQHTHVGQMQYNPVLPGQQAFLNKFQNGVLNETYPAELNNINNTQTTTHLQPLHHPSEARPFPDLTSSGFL
smiles,measurement,setting,value
C[Si]1(C)O[Si](C)(C)O[Si](C)(C)O[Si](C)(C)O1,outcome,[1],inactive
same,outcome,[2],inactive
same,outcome,[3],inactive
same,outcome,[4],inactive
same,AC50,[5],49.6 µM (active)
same,outcome,[6],inactive
same,outcome,[7],inactive
same,outcome,[8],inactive
same,outcome,[9],inactive
same,outcome,[10],inactive
same,outcome,[11],inactive
same,outcome,[12],inactive
same,outcome,[13],inactive
same,outcome,[14],inactive
same,AC50,[15],27.2 µM (active)
same,outcome,[16],inactive
same,outcome,[17],inactive
same,outcome,[18],inactive
same,outcome,[19],inactive
Cc1ccc(C(C)C)c(O)c1,outcome,[1],inactive
same,outcome,[2],inactive
same,outcome,[3],inactive
same,outcome,[4],inactive
same,outcome,[5],inactive
same,outcome,[6],inactive
same,outcome,[7],inactive
same,outcome,[8],inactive
same,outcome,[9],inactive
same,outcome,[20],inactive
same,outcome,[10],inactive
same,outcome,[11],inactive
same,outcome,[12],inactive
same,outcome,[13],inactive
same,outcome,[14],inactive
same,outcome,[15],inactive
same,outcome,[16],inactive
same,outcome,[17],inactive
same,outcome,[18],inactive
same,outcome,[19],inactive
CCCCCCOCCO,outcome,[1],inactive
same,outcome,[2],inactive
same,outcome,[3],inactive
same,outcome,[4],inactive
same,outcome,[5],inactive
same,outcome,[6],inactive
same,outcome,[7],inactive
same,outcome,[8],inactive
same,outcome,[9],inactive
same,outcome,[20],inactive
same,outcome,[10],inactive
same,outcome,[11],inactive
same,outcome,[12],inactive
same,outcome,[13],inactive
same,outcome,[14],inactive
same,outcome,[15],inactive
same,outcome,[16],inactive
same,outcome,[17],inactive
same,outcome,[18],inactive
same,outcome,[19],inactive
Clc1cc(Cl)c(Cl)cc1Cl,outcome,[1],inactive
same,outcome,[2],inactive
same,outcome,[3],inactive
same,outcome,[4],inactive
same,outcome,[5],inactive
same,outcome,[6],inactive
same,outcome,[7],inactive
same,outcome,[8],inactive
same,outcome,[9],inactive
same,outcome,[20],inactive
same,outcome,[10],inactive
same,outcome,[11],inactive
same,outcome,[12],inactive
same,outcome,[13],inactive
same,outcome,[14],inactive
same,outcome,[15],inactive
same,outcome,[16],inactive
same,outcome,[17],inactive
same,outcome,[18],inactive
same,outcome,[19],inactive
CCCCC(CC)COC(=O)CC(C(=O)OCC(CC)CCCC)S(=O)(=O)O (configuration not stated),outcome,[1],inactive
same,outcome,[2],inactive
same,outcome,[3],inactive
same,outcome,[5],inactive
same,outcome,[6],inactive
same,outcome,[7],inactive
same,outcome,[8],inactive
same,outcome,[9],inactive
same,outcome,[20],inactive
same,outcome,[10],inactive
same,outcome,[11],inactive
same,outcome,[12],inactive
same,outcome,[13],inactive
same,outcome,[14],inactive
same,outcome,[15],inactive
same,outcome,[16],inactive
same,outcome,[17],inactive
same,outcome,[18],inactive
same,outcome,[19],inactive
CC(C)c1ccc(C(=O)N=C(N)N)cc1S(C)(=O)=O,outcome,[1],inactive
same,outcome,[2],inactive
same,outcome,[3],inactive
same,outcome,[4],inactive
same,outcome,[5],inactive
same,outcome,[6],inactive
same,outcome,[7],inactive
same,outcome,[8],inactive
same,outcome,[9],inactive
same,outcome,[20],inactive
same,outcome,[10],inactive
same,outcome,[11],inactive
same,outcome,[12],inactive
same,outcome,[13],inactive
same,outcome,[14],inactive
same,AC50,[15],71.7 µM (active)
same,outcome,[16],inactive
same,outcome,[17],inactive
same,outcome,[18],inactive
same,outcome,[19],inactive
FC(F)(F)C(F)(F)C(F)(F)C(F)(F)C(F)(F)C(F)(F)CCI,outcome,[1],inactive
same,outcome,[2],inactive
same,outcome,[3],inactive
same,outcome,[5],inactive
same,AC50,[6],32.1 µM (active)
same,outcome,[7],inactive
same,outcome,[8],inactive
same,outcome,[9],inactive
same,outcome,[20],inactive
same,outcome,[10],inactive
same,outcome,[11],inactive
same,outcome,[12],inactive
same,outcome,[13],inactive
same,outcome,[14],inactive
same,outcome,[15],inactive
same,outcome,[16],inactive
same,outcome,[17],inactive
same,outcome,[18],inactive
same,outcome,[19],inactive
